# Assay outcomes: PubChem BioAssay, National Center for Advancing Translational Sciences (NCATS)
# Pf growth 96h – Primary qHTS for delayed death inhibitors of the malarial parasite plastid, 96 hour incubation | P. falciparum luciferase reporter growth, 96 h | Potency, µM (doses to about 28.7 µM), for the others: at the top dose activity change, negative = inhibition, usual class: inhibitors | 320,000 tested, 6.9% active | AID 504834, 2011; also: potency is read from the fitted curve at half-maximal effect; % is scaled to controls: 0 for no effect and ±100 for the full control effect
#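 Parasite growth measured via integrated firefly luciferase reporter in P. falciparum. Infected erythrocytes at 2% hematocrit, 0.05% parasitemia final were treated 96 hours at 37 C under 5% CO2, and luminescence was read.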
# Pf growth 48h – Primary qHTS for delayed death inhibitors of the malarial parasite plastid, 48 hour incubation; 310,000 tested, 5.9% active; Potency, µM (highest dose often 28.7 µM), for inactives: at the highest dose activity change, negative = inhibition, actives largely listed as inhibitors; P. falciparum luciferase growth in erythrocytes, 48 h; AID 504832, 2011; also: potency is read from the fitted curve at half-maximal effect; % is scaled to controls: 0 for no effect and ±100 for the full control effect
#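 Growth was read as firefly luciferase luminescence after a 48 h, 37 C, 5% CO2 exposure of compounds to reporter-bearing P. falciparum cultures (0.1% parasitemia, 2% hematocrit final) in Albumax-supplemented RPMI 1640.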
# LmPK inh – qHTS Assay for Inhibitors of Leishmania Mexicana Pyruvate Kinase (LmPK) | purified LmPK, Kinase-Glo ATP luminescence, 1 h | Potency, µM (titrated, usually from 57.5 µM), inactives show at the highest dose activity change, negative = inhibition, most hits filed as inhibitors | 290,000 tested, 0.37% active | AID 1721, 2009; also: potency is read from the fitted curve at half-maximal effect; % is scaled to controls: 0 for no effect and ±100 for the full control effect
# Target sequence (Q27686 whole entry, looked up): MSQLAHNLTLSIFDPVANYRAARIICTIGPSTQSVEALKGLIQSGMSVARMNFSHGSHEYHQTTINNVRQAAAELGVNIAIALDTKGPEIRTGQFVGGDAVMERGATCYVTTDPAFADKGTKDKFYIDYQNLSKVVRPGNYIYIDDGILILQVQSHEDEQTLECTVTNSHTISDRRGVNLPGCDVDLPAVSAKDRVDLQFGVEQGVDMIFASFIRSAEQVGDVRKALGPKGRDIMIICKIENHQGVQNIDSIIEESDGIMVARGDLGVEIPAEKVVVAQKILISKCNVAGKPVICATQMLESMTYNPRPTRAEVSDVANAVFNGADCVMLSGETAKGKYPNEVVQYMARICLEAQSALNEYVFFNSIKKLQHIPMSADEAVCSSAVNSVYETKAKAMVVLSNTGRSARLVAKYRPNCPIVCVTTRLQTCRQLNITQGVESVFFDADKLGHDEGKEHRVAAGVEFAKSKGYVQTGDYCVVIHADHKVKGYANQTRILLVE
#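 qHTS format; LmPK 0.1 nM; substrates PEP 0.5 mM and ADP 0.1 mM. One-hour room-temperature incubation, then coupled luciferase luminescence; 0.5 nM enzyme wells mark activation.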
# Shiga inhibitor – A qHTS for Small Molecule Inhibitors of Shiga Toxin | 290,000 tested, 9.2% active | inhibition, % at 38.7 µM | Vero cells, Shiga toxin protein synthesis inhibition reporter; in the data active = inhibition mostly above about 28%, no sharp cut-off; inactive = mostly below about 43%; also: 0% is about no effect
# Cycloheximide cs – Cycloheximide Counterscreen for Small Molecule Inhibitors of Shiga Toxin. 300,000 tested, 12% active. max response, %. cell reporter, cycloheximide protein synthesis inhibition counterscreen; in the data active = max response mostly above about 13%, no sharp cut-off; inactive = mostly below about 14%; also: read at 38.3 µM for the half of the compounds with a filed dose; 0% is about no effect
# Active calls of the source: *; ? = inconclusive; · = not tested or not shown; [ ] = another dose, or the depositor's remark. This is a sample that favours compounds with a hit; in the whole collection about 22% have one here. Unless noted, calls follow the shape of the dose curve; as a rule, active = well fitted inhibition curve with a large enough effect; inconclusive = small, poorly fitted or top-dose-only effect, or another doubt; inactive = no such curve, though single readings can be large or run the other way.
SMILES,Pf growth 96h,Pf growth 48h,LmPK inh,Shiga inhibitor,Cycloheximide cs
COc1ccc(Br)cc1CN1CCN(CCO)CC1,-19.9%,12.3%,3.0%,17.9,-2.8
Cc1ccc(-n2nnc(-c3cc4ccccc4n3C)n2)cc1,?,227.3%,4.1%,33.0*,27.1*
O=c1c2cc(N3CCOCC3)ccc2[nH]c(=S)n1Cc1ccco1,·,8.6%,-1.2%,6.9,10.8*
Cc1nc(Cl)c(Cl)n1CCOc1ccccc1,?,8.28µM*,5.3%,-0.7,6.2
C#CCOCCOCCOCCNc1nc(N2CCN(C(=O)Cn3cc(CC(C)O)nn3)CC2)nc(N2CCN(C(=O)[C@H](C)n3cc(CCCN=C(N)N)nn3)CC2)n1 (stereo not given in full),11.7µM*,-1.7%,0.5%,-14.8,-6.6
CN(C(=O)Nc1cnc2ccccc2c1)c1ccccc1,34.2%,33.1%,-0.4%,28.4*,33.8*
CC1(C)CC(=O)C(=C2SCCCS2)C(=O)C1,-0.4%,4.4%,-0.4%,6.5,-1.1
Cc1cc(C)nc(N2CCCC(C(=O)NCc3ccccc3F)C2)n1 (stereo not given),21.7%,3.1%,-10.6%,-27.4,-3.3
NC(=O)c1nsc(C(=O)N(CC(=O)NC2CCCCC2)c2ccc(Cl)cc2)c1N,?,-22.0%,-2.9%,-3.9,1.2
O=C(CN1CCN(S(=O)(=O)c2ccc(C(F)(F)F)cc2)CC1)N1CCNC1=O,?,-16.8%,·,·,·
COc1cccc(C(=O)NC(=O)Nc2cc(C)[nH]n2)c1,125.2%,103.7%,0.3%,84.2*,38.7*
C/C(CC(=O)Nc1cccc(Br)c1)=N\NC(=O)c1ccc(O)cc1O,-16.5%,12.4%,0.1%,65.1*,30.6*
Cc1ccc(N(CC(=O)NC2CCCC2)C(=O)CNC(=O)c2cccs2)c(C)c1,?,-22.1%,1.9%,-14.0,-3.8
CCc1ccc(NS(=O)(=O)c2c(C(=O)N3CCOCC3)c(C)n(C)c2C)cc1,39.8%,19.3%,-0.1%,14.4,2.9
O=C(/C=C/c1ccc(F)cc1)N1CCCc2ccccc21,?,0.0%,3.3%,42.9*,38.3
CCOC(=O)c1c(-c2ccc(C)o2)csc1NC(=S)NC(=O)c1cccs1,?,?,-3.3%,-0.7,2.1
COC(=O)[C@]1(Cc2ccccc2)N[C@H](c2ccc(-c3cc(C(C)=O)cs3)cc2)[C@@H]2C(=O)N(C)C(=O)[C@@H]21,?,9.28µM*,·,·,·
Cc1ccc2[nH]c3c(NCCN4CCOCC4)ncnc3c2c1,28.7%,4.15µM*,1.8%,52.6*,14.1*
COc1ccc(CNc2nc3nc(C)c(Cl)c(C)n3n2)cc1,38.7%,37.6%,2.7%,55.9*,35.4*
Cc1cccc(Nc2nnc(SC3CCOC3=O)s2)c1C (stereo not given),16.3%,16.3%,0.9%,27.4,8.7
Cc1ccc(C)c(NC(=S)/C(=C(\[O-])c2ccc(Cl)s2)[n+]2ccccc2)c1,5.86µM*,?,2.1%,35.5,10.9
COc1ccc(O)c(C(=O)c2cnc3c(c2)c(C)nn3C)c1,?,?,1.0%,-3.6,-2.7
CCN(C)c1ccc(/C=N\n2nnnc2N)cc1,2.62µM*,197.3%,-3.5%,64.6*,29.5*
CCN(CC)c1ccc(N=Nc2nn(C)c(C)c2[N+](=O)[O-])cc1,3.7µM*,?,-19.7%,86.7*,64.6*
COc1ccc(CN(CCCN2CCOCC2)C(=O)Nc2cccc(Cl)c2)cc1OC,11.7µM*,?,-0.1%,-7.0,-0.7
SMILES,Pf growth 96h,Pf growth 48h,LmPK inh,Shiga inhibitor,Cycloheximide cs
CCCOC(=O)CCn1c(=S)oc2ccccc21,10.0%,11.8%,1.9%,76.4*,38.7*
O=C(CCCCCNC(=O)c1ccccc1)N/N=C/c1ccc(F)cc1,?,13.1µM*,-4.7%,-4.3,2.0
COc1ccc(S(=O)(=O)N2CCCCC2)cc1C(=O)N1CCCC1,2.33µM*,-6.9%,-4.1%,12.6,-5.0
CCc1cccc(NC(=O)Cn2cc(C=O)c3ccccc32)c1,?,13.3%,-0.5%,18.7,-8.6
Cc1ccc(C)c(OCC(=O)Nc2cc(NC(=O)COc3cc(C)ccc3C)cc(C(=O)O)c2)c1,8.28µM*,15.4%,-6.1%,12.9,-1.7
COc1cc(-c2oc3cc(O)cc(O)c3c(=O)c2OC[C@@H]2OC(O[C@@H]3O[C@@H](C)[C@H](O)[C@@H](O)[C@H]3O)[C@@H](O)[C@H](O)[C@@H]2O)ccc1O (stereo not given in full),·,·,·,-6.2,-3.7
C/C(=N\OC(=O)c1ccc(C)cc1)c1sc(C)nc1C,19.3%,·,?,32.9,31.9*
S=c1[nH]c(-c2ccccc2)cn1/N=C/c1cccnc1,8.4%,0.0%,3.55µM*,-6.4,7.8
COc1ccc([C@H]2CC(=O)C=C(c3cccc(Br)c3)C2)cc1,-4.5%,?,·,·,·
CCOC(=O)c1sc2ncn(/N=C/c3ccccn3)c(=O)c2c1C,6.57µM*,9.8%,6.4%,7.8,-2.1
CC1c2cc3c(cc2CCN1C(=O)c1ccc(Br)cc1)OCCCO3 (stereo not given),?,-20.9%,-1.3%,-1.3,1.3
COc1ccc(-c2noc(-c3ccc(Br)o3)n2)cc1OC,·,50.0%,0.9%,6.3,9.8
Nc1c(S(=O)(=O)c2cc(Cl)ccc2Cl)c2nc3ccccc3nc2n1CCN1CCOCC1,·,13.1µM*,-0.3%,-16.1,-3.6
CCOc1ccc(N(CC(=O)Nc2ccccc2OC)S(C)(=O)=O)cc1,-4.4%,5.5%,-4.9%,14.0,9.2
COc1ccc(CCN2CC(C(=O)NCc3cccc4[nH]ccc34)CCC2=O)cc1 (stereo not given),9.28µM*,-16.4%,4.3%,4.9,1.0
O=C(c1cc2ncc(Br)cn2n1)N1CCN(C(=O)c2ccco2)CC1,41.4%,2.2%,5.2%,-4.5,-3.7
CC(=O)Nc1ccc(/C(C)=N/NC(=O)c2ccccc2Cl)cc1,-28.6%,15.0%,-2.4%,50.1*,29.1*
COc1cc(C(=O)NCC(c2cccnc2)N2CCN(c3ccc(F)cc3)CC2)cc(OC)c1OC (stereo not given),?,?,-1.7%[11.5 µM],5.7,-1.5
CC(C)c1ccc(-c2c(NCCc3ccccc3)c(=O)c2=O)cc1,?,0.4%,-1.1%,19.4,5.5
O=C(c1ccc(Cn2c(=S)[nH]c3ccccc3c2=O)cc1)N1CCN(c2ccccn2)CC1,?,?,0.5%,27.9,-1.6
C[C@@]12CC(=O)NC1N(C(=O)c1cccc(C(F)(F)F)c1)C(c1ccccc1OC(=O)c1cccc(C(F)(F)F)c1)C2 (stereo not given in full),9.28µM*,·,-0.8%,-3.8,-1.9
O=C(CCCN1C(=O)/C(=C/c2ccccc2)SC1=S)Nc1cccc(O)c1,-28.8%,?,-0.2%,21.2*,12.3
CCc1ccc(NC2=CC(=O)CC(C)(C)C2)cc1,-2.2%,-3.6%,-6.1%,25.1,13.9
O=C(/C=C/Nc1ccc(Br)cn1)c1cccc(OC(F)F)c1,273.5%,263.7%,·,·,·
COc1ccc(NC(=O)C2CCCN2C(=O)NC2CCCCC2)cc1 (stereo not given),0.0%,12.3%,-4.0%,2.4,-5.5
SMILES,Pf growth 96h,Pf growth 48h,LmPK inh,Shiga inhibitor,Cycloheximide cs
O=C(COC(=O)c1c(Cl)cccc1Cl)Nc1cc(Cl)ccc1Oc1ccccc1,?,13.1µM*,-0.1%,-4.5,5.4
O=C(CCNS(=O)(=O)c1ccccc1Cl)N1CCN(c2ccccn2)CC1,-19.7%,-2.7%,·,·,·
O=C(Nc1ccccc1C(=O)N1CCCC1)c1ccc(Cl)cc1Cl,11.7µM*,17.9%,-4.1%,-7.1,2.6
CCOC(=O)c1cc(NC(=O)N(C)C2CCCCC2)c(C)nc1C,26.2%,9.1%,0.5%,4.2,-0.1
Oc1ccc(Br)cc1/C=N/n1c(COc2ccccc2)n[nH]c1=S,36.0%,34.5%,-0.4%,-11.9,-3.1
COc1cccc(NC(=O)c2ccncc2)c1,19.2%,45.2%,-0.7%,37.5,3.1
